This note sets out measurements from PubChem BioAssay (NCATS).

Inconclusive results are not listed. Activity calls are given as the source filed them. Unless noted, calls come from the whole dose curve; as a rule, active = well fitted curve in the direction sought with a large enough effect; inconclusive = small, poorly fitted or top-dose-only effect, or another doubt; inactive = no such curve, though single readings can be large; an effect the other way counts as inactive or inconclusive.

Assay [1] is described as follows: AP1 Signaling Pathway (AID 357; active = well fitted curve in either direction with a large enough effect, not every such curve was filed as active;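 note: ME-180 reporter cells stimulated with EGF at its EC50 level; % is set by controls: 0 for no effect and ±100 for the full control effect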). In outline:
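Cells are seeded overnight, exposed to compound titrations and an EC50 level of EGF for 5 hours at 37 °C, then loaded with CCF4 dye for 2.5 hours. Beta-lactamase activity under the AP-1 element is read as a blue/green ratio.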

Assay [2] can be described thus: NFAT Signaling Pathway (AID 444; active = well fitted curve in either direction with a large enough effect, not every such curve was filed as active;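 note: carbachol stimulus at about its EC50 of 1 µM final; % is set by controls: 0 for no effect and ±100 for the full control effect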). Particulars: Jurkat NFAT-bla M1, carbachol, beta-lactamase ratio, 5 h. In outline:
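Jurkat cells carrying an NFAT-driven β-lactamase reporter and co-transfected muscarinic M1 receptor were treated with compound plus carbachol (1 uM final, an EC50 level) for 5 h at 37 °C. CCF4 loading followed for 1 h at RT; 460/530 nm ratio gave %activity.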

Assay [3] can be described thus: Stat Signaling Pathway (AID 446; active = well fitted curve in either direction with a large enough effect, not every such curve was filed as active;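 note: ME-180 cervical cancer cells given 40 pM IL-6 alongside compound; SIE-controlled beta-lactamase reporter measured as 460/530 nm FRET emission ratio; % is set by controls: 0 for no effect and ±100 for the full control effect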). In outline:
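FRET read-out (405 nm excitation, 460/530 nm emission) of a beta-lactamase reporter under a STAT-inducible element in ME-180 cervical carcinoma cells. Cells with compound receive 40 pM IL-6 for 5 h. Values are normalised to AC90 stimulation and AC90 JAK-inhibitor controls.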

Assay [4] deals with Glucocorticoid receptor (Homo sapiens) (UniProt P04150). In words: GR-GFP Redistribution (AID 450;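 active = compounds whose dose series gives a full or clear partial fitted curve of increased nuclear translocation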; note: potency is the fitted concentration of half-maximal effect). Particulars: U2OS GR-GFP nuclear translocation, laser cytometry, 2 h.
Glucocorticoid receptor (Homo sapiens), sequence (P04150 whole entry, looked up): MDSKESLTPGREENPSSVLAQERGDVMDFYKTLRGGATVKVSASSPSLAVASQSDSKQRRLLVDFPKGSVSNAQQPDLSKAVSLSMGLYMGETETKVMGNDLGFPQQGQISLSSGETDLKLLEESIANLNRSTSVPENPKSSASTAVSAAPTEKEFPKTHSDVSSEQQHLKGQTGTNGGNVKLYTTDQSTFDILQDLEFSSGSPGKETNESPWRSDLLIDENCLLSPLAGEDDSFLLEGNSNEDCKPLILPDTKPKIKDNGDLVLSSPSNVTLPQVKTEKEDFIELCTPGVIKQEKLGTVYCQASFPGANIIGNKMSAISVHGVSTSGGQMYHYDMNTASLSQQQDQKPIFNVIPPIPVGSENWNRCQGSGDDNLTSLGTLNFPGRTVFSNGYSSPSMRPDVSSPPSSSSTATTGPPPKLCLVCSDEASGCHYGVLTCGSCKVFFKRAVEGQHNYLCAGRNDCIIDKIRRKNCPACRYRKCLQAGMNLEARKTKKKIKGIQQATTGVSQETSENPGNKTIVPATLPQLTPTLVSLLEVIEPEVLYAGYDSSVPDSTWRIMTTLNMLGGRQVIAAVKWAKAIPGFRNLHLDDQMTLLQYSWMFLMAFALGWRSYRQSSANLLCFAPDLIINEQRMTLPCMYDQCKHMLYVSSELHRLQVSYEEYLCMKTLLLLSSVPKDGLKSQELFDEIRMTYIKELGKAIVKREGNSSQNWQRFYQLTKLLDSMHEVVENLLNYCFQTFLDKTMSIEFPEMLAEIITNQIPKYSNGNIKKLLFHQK
The target in assay [5] is Cytochrome P450 3A4 (Homo sapiens) (UniProt P08684). The assay is described as follows: qHTS Assay for Inhibitors and Substrates of Cytochrome P450 3A4 (AID 884). For activity change, negative = inhibition: % is set by controls: 0 for no effect and ±100 for the full control effect. Note: nearly all actives have a fitted effect of over 50% in size. Note: potency is the fitted concentration of half-maximal effect. An outline of the steps: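 Luminescent readout of luciferin produced by CYP3A4 (20 nM) dealkylation of Luciferin-PPXE, 25 uM (its KM). NADPH-driven reaction ran 60 min at RT after 10 min compound preincubation; data scaled to 57 uM ketoconazole as 100% inhibition.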
Cytochrome P450 3A4 (Homo sapiens), sequence (P08684 whole entry, looked up): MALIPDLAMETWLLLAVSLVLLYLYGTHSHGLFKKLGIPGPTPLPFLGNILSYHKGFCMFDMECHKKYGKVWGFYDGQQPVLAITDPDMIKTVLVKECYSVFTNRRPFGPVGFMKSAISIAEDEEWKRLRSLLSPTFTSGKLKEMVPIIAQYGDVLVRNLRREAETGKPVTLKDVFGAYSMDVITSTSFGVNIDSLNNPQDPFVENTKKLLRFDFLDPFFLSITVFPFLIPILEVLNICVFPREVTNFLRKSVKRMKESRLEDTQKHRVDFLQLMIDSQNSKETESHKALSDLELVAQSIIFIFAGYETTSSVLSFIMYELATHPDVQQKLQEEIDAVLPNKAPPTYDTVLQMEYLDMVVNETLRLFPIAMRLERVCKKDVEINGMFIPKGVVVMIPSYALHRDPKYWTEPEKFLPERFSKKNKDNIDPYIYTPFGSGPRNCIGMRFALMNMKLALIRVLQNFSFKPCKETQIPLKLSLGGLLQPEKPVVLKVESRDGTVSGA

Assay [6] concerns the target DNA dC->dU-editing enzyme APOBEC-3G (Homo sapiens) (UniProt Q9HC16). In words: qHTS for inhibitors of Vif-A3G interactions: Validation (AID 588379). Note: 0% is about no effect. In outline: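 Yellow fluorescence (Ex 488, Em 500-530) of Vif-coexpressing HeLa A3G-eYFP cells, scanned by Acumen cytometer, reports blocked A3G degradation. Cells plated at 700/well overnight at 37 deg C before compound addition, then a further overnight compound incubation at 37 deg C.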
In general terms: In qHTS, concentration-response curves come from the screen itself.

Assay [7] deals with Zika virus NS2B-NS3 protease. In words: Primary screen GU AMC qHTS for Zika virus inhibitors (AID 1347154).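 Note: 0% = no-inhibitor control and -100% = no-enzyme control; nearly all actives have a fitted effect of over 70% in size.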 In outline: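 Unlinked Zika NS2B hydrophilic domain/NS3 protease domain noncovalent complex (25 nM final) in 10 mM Tris-HCl pH 8.0, 0.01% Tween 20, with AMC peptide substrate. Fluorescence (ex 340, em 450 nm) change over 15 min, room temperature; percent inhibition fitted to 4-parameter Hill equation.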

The nature of assay [8]: Tertiary RLuc qRT-PCR qHTS assay for Zika virus inhibitors (AID 1347169). Note: nearly all actives have a fitted effect of over 55% in size. Note: potency is the fitted concentration of half-maximal effect. In outline: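 Inhibition of ZIKV-RLuc replication in Vero cells, read as Renilla luminescence 1-1.5 hrs after live-cell substrate addition, following 48-72 hrs infection at MOI 1-2 in presence of compound.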
Assay [9] in a line: Primary qHTS for small molecule stabilizers of the endoplasmic reticulum resident proteome: Secreted ER Calcium Modulated Protein (SERCaMP) assay (AID 1508630). Note: potency is the fitted concentration of half-maximal effect. An outline of the steps: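 The SH-SY5Y reporter protocol was run at 3 concentrations up to 38.3 uM (primary) or 11 concentrations (follow-up): 16 h compound, 100 nM thapsigargin for 4 h, then extracellular luciferase luminescence.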

The target of assay [10] is Catechol O-methyltransferase (Homo sapiens) (UniProt P21964). In words: Confirmatory Screen for Target Class Profiling of Small Molecule Inhibitors of Methyltransferases (AID 1745852). Particulars: MTase-Glo luminescence, SAH detection, recombinant enzyme; measured here: COMT max response; stronger effect = lower value.
Catechol O-methyltransferase (Homo sapiens), sequence (P21964 whole entry, looked up): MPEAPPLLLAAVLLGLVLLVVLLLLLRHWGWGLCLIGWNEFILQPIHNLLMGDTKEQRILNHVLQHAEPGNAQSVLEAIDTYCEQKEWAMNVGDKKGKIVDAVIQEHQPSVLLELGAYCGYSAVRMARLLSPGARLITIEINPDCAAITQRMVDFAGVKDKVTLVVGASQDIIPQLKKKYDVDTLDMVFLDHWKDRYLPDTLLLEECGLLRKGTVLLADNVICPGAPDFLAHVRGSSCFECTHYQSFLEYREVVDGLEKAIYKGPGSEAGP
The target in assay [11] is Nicotinamide N-methyltransferase (Homo sapiens) (UniProt P40261). Described as above. Particulars: MTase-Glo luminescence, SAH detection, recombinant enzyme; measured here: NNMT max response; stronger effect = lower value.
Nicotinamide N-methyltransferase (Homo sapiens), sequence (P40261 whole entry, looked up): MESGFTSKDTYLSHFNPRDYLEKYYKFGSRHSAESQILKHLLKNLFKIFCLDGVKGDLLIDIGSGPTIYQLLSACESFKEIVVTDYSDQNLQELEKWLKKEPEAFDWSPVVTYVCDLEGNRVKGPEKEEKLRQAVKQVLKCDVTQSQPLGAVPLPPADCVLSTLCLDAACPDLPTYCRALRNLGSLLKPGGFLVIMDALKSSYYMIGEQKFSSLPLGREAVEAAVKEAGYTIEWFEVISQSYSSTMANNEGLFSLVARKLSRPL
Assay [12] concerns the target Phenylethanolamine N-methyltransferase (Homo sapiens) (UniProt P11086). The description is as above. Particulars: MTase-Glo luminescence, SAH detection, recombinant enzyme; measured here: PNMT max response; stronger effect = lower value.
Assay [13] in a line: Primary qHTS for Huh7 cytotoxicity: counterscreen for inhibitors of MERS-S pseudotyped particle cell entry (AID 1479147; calls by dose curve). Particulars: outcome: dose series up to 57.1 µM unless noted.
A short description of assay [14]: Primary qHTS for inhibitors of MERS-S pseudo-typed particle cell entry (AID 1479149; calls by dose curve; note: nearly all actives have a fitted effect of over 60% in size).
Assay [15] in a line: Primary qHTS for Vero E6 cytotoxicity: counterscreen for inhibitors of SARS-S pseudo-typed particle cell entry (AID 1479150; calls by dose curve). Particulars: outcome: dose series up to 57.1 µM unless noted.
A short description of assay [16]: qHTS to identify inhibitors of the type 1 interferon - major histocompatibility complex class I in skeletal muscle: primary screen against the NCATS Mechanism Interrogation Plate v5.0 (MIPE) Libary (AID 1347411).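 For activity change, negative = inhibition: plate controls were vehicle for no effect and reference inhibitor for full effect.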 Note: nearly all actives have a fitted effect of over 65% in size. Note: potency is the fitted concentration of half-maximal effect. An outline of the steps: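 Luminescence from CRISPR HiBit-tagged endogenous HLA-B in human myoblasts reported MHC class I level after 24 h of IFN-beta (4 ng/ml) plus compound. Compounds ran as 11-point 1:3 series, top 46 uM final.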

Assay [17] is described as follows: qHTS assay to identify inhibitors of the type 1 interferon - major histocompatibility complex class I in skeletal muscle: Counter screen cell viability and HiBit confirmation (AID 1347412). Note: nearly all actives have a fitted effect of over 60% in size. Note: potency is the fitted concentration of half-maximal effect. Conditions: iHSKM muscle cells + IFN-b, HiBiT or CellTiter-Glo, 24 h; Potency: HiBiT; Viability, at 45.9 µM (top of the series). An outline of the steps:
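Human myoblast knock-in line, 4.0 ng/ml IFN-beta stimulation, 24 h compound treatment. Endpoints: HiBiT lytic luminescence (HLA-B level) and CellTiter Glo (ATP). Dosing 12 concentrations, 3-fold steps, 46 uM highest final.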

Assay [18] in a line: Confirmatory qHTS for VERO E6 Cytotoxicity Assay: Counterscreen for SARS-CoV-2 CPE Assay (AID 1508605; calls by dose curve; note: nearly all actives have a fitted effect of over 60% in size; note: potency is the fitted concentration of half-maximal effect).
A short description of assay [19]: Confirmatory qHTS for activators (rescue) of SARS-CoV-2 Cytopathic Effect (CPE) (AID 1508606; calls by dose curve; note: potency is the fitted concentration of half-maximal effect; nearly all actives have a fitted effect of over 70% in size).
Assay [20] deals with HEK293T. In words: qHTS assay to identify novel small-molecules to repurpose for Merkel cell carcinoma treatment (AID 1296009). Note: nearly all actives have a fitted effect of over 60% in size. Conditions: MCC and control cell lines, CellTiter-Glo viability, 72 h; at 44.8 µM (top of the series) unless noted. An outline of the steps:
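Viability readout: ATP luminescence (CellTiter-Glo) after 72 hr drug exposure at 37 degree celsius. Dose-response format was 8 points for NPC and 11 points for MIPE; data normalized to in-plate controls.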

Phenylethanolamine N-methyltransferase (Homo sapiens), sequence (P11086 whole entry, looked up): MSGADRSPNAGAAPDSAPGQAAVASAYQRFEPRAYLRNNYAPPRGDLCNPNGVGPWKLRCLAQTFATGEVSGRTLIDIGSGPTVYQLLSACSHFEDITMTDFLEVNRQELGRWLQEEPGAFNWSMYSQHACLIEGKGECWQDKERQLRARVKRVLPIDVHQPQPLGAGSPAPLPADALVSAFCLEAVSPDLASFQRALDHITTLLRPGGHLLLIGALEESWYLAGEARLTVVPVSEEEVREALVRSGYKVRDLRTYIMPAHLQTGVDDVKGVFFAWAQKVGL
DNA dC->dU-editing enzyme APOBEC-3G (Homo sapiens), sequence (Q9HC16 whole entry, looked up): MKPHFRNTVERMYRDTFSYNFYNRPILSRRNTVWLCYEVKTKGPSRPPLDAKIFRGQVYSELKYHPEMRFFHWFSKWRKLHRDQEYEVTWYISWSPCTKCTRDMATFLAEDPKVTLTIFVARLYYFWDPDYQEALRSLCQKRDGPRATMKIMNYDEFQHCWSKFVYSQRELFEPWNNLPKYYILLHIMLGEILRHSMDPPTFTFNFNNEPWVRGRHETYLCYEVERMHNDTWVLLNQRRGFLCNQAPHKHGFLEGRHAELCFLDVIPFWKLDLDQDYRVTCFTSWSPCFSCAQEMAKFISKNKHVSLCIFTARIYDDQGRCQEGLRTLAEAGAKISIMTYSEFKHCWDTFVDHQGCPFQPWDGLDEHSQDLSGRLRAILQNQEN

On to `C=CCN1CCC2(C)c3cc(O)ccc3C[C@H]1[C@H]2C`, for which the outcome in [1] and in assay [3] was “inactive” each time. Also, in [2] (at 38 µM (top of the series)), the activity change, negative = inhibition was -29.1% (inactive). Besides, the Potency in assay [4] is > 46000 nM (inactive). Also, the Potency entry in [5], in assay [6], in assay [7], in assay [8] and in assay [9] was “inactive” in each case.
With `CC1CCCC(=O)CCC/C=C/c2cc(O)cc(O)c2C(=O)O1` (configuration not stated), the Potency in assay [5] is 2000 nM (active).
Take `COc1cc(N2CCN(C)CC2)ccc1N`: the activity in assay [10] was -7.03%; in [11], -3.44%; in [12], -33.9%.
Turning to `COc1ccc(CN(C(=O)[C@@H](N)Cc2c(C)cc(C(N)=O)cc2C)[C@@H](C)c2ncc(-c3ccccc3)[nH]2)cc1C(=O)O`, the outcome in [13] and in assay [15] was “inactive” in each case. Also, the Potency result in assay [14] is “inactive”.
Take `CC(=O)O[C@H]1CC[C@H]2[C@@H]3CC[C@H]4CC(=O)C=C(C)[C@]4(C)[C@H]3CC[C@]12C`: the outcome in assay [13] and in assay [15] was “inactive” throughout. Besides, the Potency result in assay [14] was “inactive”.
Turning to `C=C1[C@@H](C)[C@H]2[C@H](Cc3ccccc3)NC(=O)[C@]23[C@H](OC(C)=O)/C=C/[C@](C)(O)C(=O)[C@@H](C)C/C=C/[C@H]3[C@@H]1O`, the Potency entry in assay [7] and in assay [9] was “inactive” throughout.
On to `CN[C@@H]1C[C@H]2O[C@@](C)([C@@H]1OC)n1c3ccccc3c3c4c(c5c6ccccc6n2c5c31)C(=O)NC4`, for which the Potency in assay [16] is 829 nM (active); in assay [17], 198 nM (active).
Consider `CC(=O)OC[C@]12C[C@H](OC(=O)CC(C)C)C(C)=C[C@H]1O[C@@H]1[C@H](O)[C@@H](O)[C@@]2(C)[C@]12CO2`, for which, in assay [18], the Potency was 113 nM (active).
Turning to `CC1=CC(=O)[C@@H](O)[C@]2(C)C3[C@@H](O)[C@@H]4OC(=O)[C@@H]([C@H]4C)[C@]3(C)C(=O)C[C@@H]12` (some centres not stated), the Potency in [18] was 2240 nM (active).
On to `CN(C)c1cc2c(cc1Sc1nc3c(N)nccc3n1CCNCC(C)(C)C)OCO2`, for which the Potency in assay [19] was 2240 nM (active).
As to `C=C(CO)C(=O)O[C@H]1CC(=C)[C@@H]2C[C@H](O)C(=C)[C@@H]2[C@H]2OC(=O)C(=C)[C@@H]21`, the activity in assay [10] was -80.9%; in assay [11], -6.26%; in assay [12], -8.66%.
With `C[C@@H]1CN(Cc2ccc(F)cc2)CCN1C(=O)COc1ccc(Cl)cc1NC(N)=O`, the Potency result in assay [16] is “inactive”.
Consider `Cc1sc2c(c1C)C(c1ccc(Cl)cc1)=N[C@@H](CC(N)=O)c1nnc(C)n1-2`, for which the Potency entry in assay [17] is “inactive”.
In the case of `CN1CCN(c2nc3ccccc3nc2Cl)CC1`, the outcome in assay [20] is “inactive”.
On the same count and under the same terms, for `C=C1C[C@]2(O)[C@@]3(C)CCC(=O)C(C)(C)C3=C(O)C(=O)[C@@]2(C)[C@@H]2C(=O)O[C@@](C)(C(=O)OC)C(=O)[C@@]12C` the value was “inactive [at 17.4 µM]”; for `C=C(C)[C@@H]1[C@H]2OC(=O)[C@H]1[C@]1(O)C[C@H]3O[C@]34C(=O)O[C@H]2[C@]14C`, “inactive”.
Still for that read-out and setting: for `Nc1ncnc2c1ncn2[C@@H]1O[C@@H]2COP(O)(=S)O[C@H]2[C@H]1O` (some centres not stated) the value was “inactive [at 9.27 µM]”.
For `C[C@@]1(CO)[C@H](O)CC[C@@]2(C)[C@H]1CC[C@H]1C[C@@H]3C[C@@]12CC[C@]3(O)CO`, the outcome in assay [1] and in assay [3] was “inactive” each time. In addition, in assay [2] (at 17.2 µM (top of the series)), the activity change, negative = inhibition is 10.1% (inactive). In addition, the Potency in [4] was > 20600 nM (inactive). Also, the Potency result in assay [9] was “inactive”.
On to `C[C@H]1CCC/C=C/C2C[C@H](O)C[C@H]2[C@H](O)/C=C/C(=O)O1` (some centres not stated), for which the Potency entry in [7] was “inactive”. Moreover, the Potency was 147 nM (active) in assay [16], 316 nM (active) in [9] and 140 nM (active) in assay [17].
`CCC1C2CC3C4N(C)c5ccccc5C45CC(C2C5O)N3C1O` (configuration not stated): the outcome in [20] is “inactive”.
Regarding `CN1CCc2cc3c(cc2C1C1OC(=O)c2c1ccc1c2OCO1)OCO3` (configuration not stated), in assay [5], the Potency was 1260 nM (active). Further, the Potency result in assay [6], in assay [7] and in assay [9] was “inactive” in each case.
With `CNc1ccc2oc(C[C@H]3O[C@@]4(CC[C@H]3C)O[C@H](C(C)C(=O)c3ccc[nH]3)[C@H](C)C[C@H]4C)nc2c1C(=O)O` (some centres not stated), in assay [8], the Potency is 658 nM (active).
Consider `CCCCN1[C@@H]2CC[C@H]1CC(OC(c1ccc(F)cc1)c1ccc(F)cc1)C2` (some centres not stated), for which the Potency in assay [19] is 5010 nM (active). Further, the activity was 0.354% in [10], -14% in assay [11] and 3.98% in assay [12].
As to `Oc1ccc2c3c1O[C@H]1c4[nH]c5c(N=C=S)cccc5c4C[C@@]4(O)[C@@H](C2)N(CC2CC2)CC[C@]314`, in assay [18], the Potency entry was “inactive”. Besides, the Potency in [19] is 10000 nM (active).
Consider `C#C[C@]1(O)CC[C@H]2[C@@H]3CC[C@H]4Cc5nc6nc7ccccc7n6cc5C[C@]4(C)[C@H]3CC[C@@]21C`, for which the activity in assay [10] is -13.5%; in [11] it was -21%; in assay [12] it was -31.4%.
Taken in the same sequence, the figures for `CCCN(CCC)[C@@H]1CCc2ccc3[nH]c(C#N)cc3c2C1` were -0.359%, -9.72% and -4.55%.
For `CN1CCC2=C(C1)c1ccccc1Cc1ccccc12`, the outcome in assay [13] and in assay [15] was “inactive” in each case. Besides, the Potency result in assay [14] was “inactive”.
As to `COc1ccc2c(c1)c(CCN(C)C)cn2S(=O)(=O)c1ccccc1`, the Potency result in assay [18] was “inactive”.
Take `CN1CCCCC1Cn1cc(C(=O)c2cc([N+](=O)[O-])ccc2I)c2ccccc21` (configuration not stated): the Potency entry in assay [18] was “inactive”. The Potency in assay [19] was 10000 nM (active).
Consider `COc1cc(C(=O)N2CC[C@@H](O)[C@@H](N)C2)cc2nc(-c3cc4ccccc4n3CC3CC3)n(C)c12`, for which the Potency entry in assay [16] was “inactive”.
On to `Fc1cc(F)c2c(c1)C1C=CCC1C(c1cccnc1)N2` (configuration not stated), for which the activity in [10] is -0.484%; in assay [11], -6.05%; in assay [12], -0.468%.
